Rows were chosen to be rich in hits. Some 2.5% of all compounds tested hit in one or more screens of this group.
NFkB binder – binders of NF-kB p50 subunit, primary screen, biochemical, small molecule microarray, anti-His fluorescence. Nuclear factor NF-kappa-B p105 subunit (Homo sapiens), P19838. 1.3% of 17,000 active. calls only. anti-His fluorescence binding;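 active means spot fluorescence over background significantly raised, with a chance value under 7% in all four replicate spots of the compound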;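 further: probe protein is his-tagged human p50 processed subunit at 1 µg/ml; raw spot fluorescence signals with no normalization applied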
c-Myc SMM – binders of human c-Myc, primary screen, biochemical, small molecule microarray, anti-His fluorescence | Myc proto-oncogene protein (Homo sapiens), P01106 | His-c-Myc binding | calls only | 1.5% of 17,000 active | AID 624141, 2012;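 active means spot fluorescence over background with P-value below 7% in all four replicate spots, showing protein binding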;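 further: score is binary with 100 for all four spots passing and 0 otherwise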
mut p53 SMM – binders of human mutant p53, primary screen, biochemical, small molecule microarray, anti-GST fluorescence; small molecule microarray binding; calls only; 0.4% of 17,000 active; AID 624136, 2012;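 active means compounds whose four printed spots each glow above background more than chance allows, each with a p-value under 7%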
STAT3 SMM – STAT3 binders, primary screen, biochemical, small molecule microarray, single point, set 2; His-STAT3 binding, anti-His fluorescence; calls only; 0.2% of 17,000 active;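 active means compounds whose four printed spots each show fluorescence over background unusually high for their array block, chance value under 7%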
Target sequence (P40763 whole entry, looked up): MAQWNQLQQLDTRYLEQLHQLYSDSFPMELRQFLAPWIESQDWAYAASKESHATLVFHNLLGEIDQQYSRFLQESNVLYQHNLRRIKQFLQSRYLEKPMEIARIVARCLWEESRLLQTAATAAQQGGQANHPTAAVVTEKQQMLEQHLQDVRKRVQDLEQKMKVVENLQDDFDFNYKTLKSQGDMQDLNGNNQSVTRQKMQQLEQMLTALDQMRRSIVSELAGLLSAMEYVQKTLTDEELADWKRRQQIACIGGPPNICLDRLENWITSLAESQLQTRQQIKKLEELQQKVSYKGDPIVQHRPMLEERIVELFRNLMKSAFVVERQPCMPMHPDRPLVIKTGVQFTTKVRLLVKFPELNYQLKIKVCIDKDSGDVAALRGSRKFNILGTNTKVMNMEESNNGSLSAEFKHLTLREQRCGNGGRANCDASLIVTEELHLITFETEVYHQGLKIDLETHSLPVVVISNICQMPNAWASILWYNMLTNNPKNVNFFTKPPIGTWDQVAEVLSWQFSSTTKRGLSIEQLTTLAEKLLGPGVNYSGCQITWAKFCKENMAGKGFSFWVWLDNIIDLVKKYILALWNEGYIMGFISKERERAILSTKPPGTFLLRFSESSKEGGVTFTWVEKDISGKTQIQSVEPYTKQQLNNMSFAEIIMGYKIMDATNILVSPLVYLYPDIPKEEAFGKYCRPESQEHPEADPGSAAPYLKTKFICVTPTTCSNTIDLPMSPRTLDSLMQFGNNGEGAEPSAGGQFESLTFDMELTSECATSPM
* marks the source's active call; other numbers are inactive results; i = inactive; + = active, no number.

SMILES	NFkB binder	c-Myc SMM	mut p53 SMM	STAT3 SMM
O=C(O)CNS(=O)(=O)c1cc(Cl)c(Cl)cc1Cl	+	+	+	i
C[C@@H]1CN([C@H](C)CO)C(=O)c2cccc(N(C)C)c2O[C@@H]1CN(C)C	i	i	i	i
Cc1ccc([N+](=O)[O-])cc1NC(=O)CCN1C(=O)c2ccccc2C1=O	i	i	i	i
C[C@H](CO)N1C[C@H](C)[C@H](CN(C)C)OCCCC[C@H](C)Oc2ccc(NC(=O)Nc3cccc4ccccc34)cc2C1=O	i	i	i	i
C[C@@H]1CCCCO[C@@H](CN(C)Cc2ccc(C(F)(F)F)cc2)[C@@H](C)CN([C@H](C)CO)C(=O)c2cc(NC(=O)C3CCCCC3)ccc2O1	i	i	i	i
CO[C@H]1/C=C\O[C@@]2(C)Oc3c(C)c(O)c4c(O)c(c(/C=N\N5CCN(C)CC5)c(O)c4c3C2=O)NC(=O)/C(C)=C\C=C/C(C)[C@H](O)[C@@H](C)[C@@H](O)[C@@H](C)[C@@H](OC(C)=O)[C@@H]1C (some centres not stated)	+	i	i	i
CC(C)NC(=O)N(C)C[C@@H]1OCCCC[C@H](C)Oc2ccc(NC(=O)Nc3cccc4ccccc34)cc2C(=O)N([C@@H](C)CO)C[C@H]1C	i	i	i	i
Cc1noc(C)c1S(=O)(=O)N(C)C[C@H]1Oc2c(NS(=O)(=O)c3ccc(F)cc3)cccc2C(=O)N([C@@H](C)CO)C[C@H]1C	i	i	i	i
Cc1c(NS(=O)(=O)c2cccc3nonc23)c(=O)n(-c2ccccc2)n1C	i	i	i	i
O=C(c1ccc([N+](=O)[O-])cc1)N(Cc1cc2ccccc2[nH]c1=O)c1ccccc1	i	i	i	i
C/C=C/C1=C(Cl)C(=O)[C@@H](O)[C@@]1(O)C(=O)OC	+	i	i	i
Clc1ccc(CSc2nnc(-c3ccco3)n2Cc2ccco2)c(Cl)c1	i	i	+	i
COc1c(C=O)c(O)cc2c1C(=O)c1ccccc1C2=O	i	+	i	i
COC(=O)c1ccccc1NC(=O)C(C)Oc1ccccc1 (configuration not stated)	i	i	i	i
C/C=C(\C)C(=O)O[C@H]1[C@H](OC(C)=O)[C@@]2(CO)C(CC1(C)C)C1=CCC3[C@@]4(C)CC[C@H](O[C@@H]5O[C@H](C(=O)O)[C@@H](O)[C@H](O[C@@H]6O[C@H](CO)[C@H](O)[C@H](O)[C@H]6O[C@@H]6O[C@@H](C)[C@H](O)[C@@H](O)[C@H]6O)[C@H]5O[C@@H]5O[C@H](CO)[C@@H](O)[C@H](O)[C@H]5O)C(C)(C)C4CC[C@@]3(C)[C@]1(C)C[C@H]2O (some centres not stated)	+	i	i	i
O=C(CC(O)(CC(=O)OCc1ccc(O[C@@H]2O[C@H](CO)[C@@H](O)[C@H](O)[C@H]2O)cc1)C(=O)OCc1ccc(O[C@@H]2O[C@H](CO)[C@@H](O)[C@H](O)[C@H]2O)cc1)OCc1ccc(O[C@@H]2O[C@H](CO)[C@@H](O)[C@H](O)[C@H]2O)cc1	i	i	i	i
Cc1noc(C)c1S(=O)(=O)Nc1cccc2c1O[C@@H](CN(C)Cc1ccc3c(c1)OCO3)[C@@H](C)CN([C@@H](C)CO)C2=O	i	i	i	i
CSCC(NS(=O)(=O)c1ccc(Br)cc1)C(=O)O (configuration not stated)	+	+	i	i
Cc1noc(C)c1S(=O)(=O)N(C)C[C@@H]1OCCCC[C@@H](C)Oc2ccc(NC(=O)CCCN(C)C)cc2C(=O)N([C@H](C)CO)C[C@H]1C	i	i	i	i
CC(C)N(CCC#N)S(=O)(=O)c1ccccc1[N+](=O)[O-]	i	i	i	i
CN(C/C=C/c1ccccc1[N+](=O)[O-])CCc1ccccn1	i	i	i	i
O=C(CSc1ncccc1C(=O)O)c1cccc([N+](=O)[O-])c1	i	+	i	i
Cc1ccc(S(=O)(=O)NC(=O)COc2cccc3ccccc23)c(C)c1	i	+	i	i
C=C(C(=O)O)C1C(OC(=O)/C(=C/CO)CO)CC(C)(O)C2CC(OC(C)=O)C(C)=CC12 (configuration not stated)	i	i	i	i
O=C1O[C@H](c2ccccc2)[C@H](c2ccccc2)N2[C@H]1[C@@H](C(=O)N1CCCCCCC1)[C@]1(C(=O)Nc3ccccc31)[C@H]2c1ccc(OCCO)cc1	+	+	+	i
C[C@H]1CN([C@@H](C)CO)C(=O)c2cccc(NC(=O)Nc3ccc(C(F)(F)F)cc3)c2O[C@@H]1CN(C)CC1CC1	i	i	i	+
